Reference: the supplement of paper PMC7411054
Where a name gives a salt, the structure may show the parent alone.

Legend:
Conditions in all cases: treatment time: 24 h
[1] = system: A549-ACTB-RAB5A; test: lowest phenotypically active concentration; higher = less potent
Outline: (§1)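 Cells from fifteen gene-edited reporter lines (A549, HepG2 and WPMY1) were treated for 24 h at 0.3, 1, 3 or 9 µM and imaged live, four wells per condition. Features were normalised per well to solvent control wells. A condition deviated if ≥3 of 4 wells passed the 95th percentile of control Euclidean distances and was reproducible if its median replicate Pearson correlation beat the 95th percentile of non-replicates; phenotypic activity needed both.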

[2] = system: A549-CANX-COX4; test: as above
Outline: as §1

[3] = system: A549-GM130-SQSTM1; test: as above
Outline: as §1

[4] = system: A549-TP53BP1-CLTA; test: as above
Outline: as §1

[5] = system: A549-TUBA1B-RELA; test: as above
Outline: as §1

[6] = system: HepG2-GM130-SQSTM1; test: as above
Outline: as §1

[7] = system: A549-ACTB-RAB5A; test: phenotypically active (imaging signature differs from DMSO and reproducible) at any of 0.3-9 uM (binary (1 = active, 0 = inactive)); higher = active
Outline: as §1

[8] = system: A549-CANX-COX4; test: as above
Outline: as §1

[9] = system: A549-GM130-SQSTM1; test: as above
Outline: as §1

[10] = system: A549-TP53BP1-CLTA; test: as above
Outline: as §1

[11] = system: A549-TUBA1B-RELA; test: as above
Outline: as §1

[12] = system: HepG2-ACTB-RAB5A; test: as above
Outline: as §1

[13] = system: HepG2-CANX-COX4; test: as above
Outline: as §1

[14] = system: HepG2-GM130-SQSTM1; test: as above
Outline: as §1

[15] = system: HepG2-TP53BP1-CLTA; test: as above
Outline: as §1

[16] = system: HepG2-TUBA1B-RELA; test: as above
Outline: as §1

[17] = system: WPMY1-CANX-COX4; test: as above
Outline: as §1

[18] = system: WPMY1-GM130-SQSTM1; test: as above
Outline: as §1

[19] = system: WPMY1-TP53BP1-CLTA; test: as above
Outline: as §1

[20] = system: WPMY1-TUBA1B-RELA; test: as above
Outline: as §1

COc1ccc(-c2cc3c(C)nc(N)nc3n([C@H]3CC[C@H](OCCO)CC3)c2=O)cn1
active: phenotypically active [7] 1 | phenotypically active [8] 1 | phenotypically active [9] 1 | phenotypically active [10] 1 | phenotypically active [11] 1 | phenotypically active [12] 1 | phenotypically active [13] 1 | phenotypically active [14] 1 | phenotypically active [15] 1 | phenotypically active [16] 1 | phenotypically active [17] 1 | phenotypically active [18] 1 | phenotypically active [19] 1 | phenotypically active [20] 1
≤ 0.3 µM: lowest phenotypically active concentration [1] | lowest phenotypically active concentration [2] | lowest phenotypically active concentration [3] | lowest phenotypically active concentration [4] | lowest phenotypically active concentration [5] | lowest phenotypically active concentration [6]

C[C@@H]1COCCN1c1cc(C2(S(C)(=O)=O)CC2)nc(-c2cccc3[nH]ccc23)n1
active: phenotypically active [7] 1 | phenotypically active [8] 1 | phenotypically active [9] 1 | phenotypically active [10] 1 | phenotypically active [11] 1 | phenotypically active [12] 1 | phenotypically active [13] 1 | phenotypically active [14] 1 | phenotypically active [15] 1 | phenotypically active [16] 1 | phenotypically active [17] 1 | phenotypically active [18] 1 | phenotypically active [19] 1 | phenotypically active [20] 1
1 µM: lowest phenotypically active concentration [2] | lowest phenotypically active concentration [5] | lowest phenotypically active concentration [6]
≤ 0.3 µM: lowest phenotypically active concentration [1] | lowest phenotypically active concentration [3] | lowest phenotypically active concentration [4]

CC(=O)Nc1ccc(C(=O)Nc2ccccc2N)cc1
1 µM: lowest phenotypically active concentration [1] | lowest phenotypically active concentration [2] | lowest phenotypically active concentration [3] | lowest phenotypically active concentration [5] | lowest phenotypically active concentration [6]
3 µM: lowest phenotypically active concentration [4]
active: phenotypically active [7] 1 | phenotypically active [8] 1 | phenotypically active [9] 1 | phenotypically active [10] 1 | phenotypically active [11] 1 | phenotypically active [12] 1 | phenotypically active [13] 1 | phenotypically active [14] 1 | phenotypically active [15] 1 | phenotypically active [16] 1 | phenotypically active [17] 1 | phenotypically active [18] 1 | phenotypically active [19] 1 | phenotypically active [20] 1

Cc1cc(Nc2ncc3c(n2)N(C)C(=O)N(c2cc(NC(=O)c4cccc(C(F)(F)F)c4)ccc2C)C3)n(C)n1 [Pluripotin]
≤ 0.3 µM: lowest phenotypically active concentration [1] | lowest phenotypically active concentration [2] | lowest phenotypically active concentration [3] | lowest phenotypically active concentration [4] | lowest phenotypically active concentration [5] | lowest phenotypically active concentration [6]
active: phenotypically active [7] 1 | phenotypically active [8] 1 | phenotypically active [9] 1 | phenotypically active [10] 1 | phenotypically active [11] 1 | phenotypically active [12] 1 | phenotypically active [13] 1 | phenotypically active [14] 1 | phenotypically active [15] 1 | phenotypically active [16] 1 | phenotypically active [17] 1 | phenotypically active [18] 1 | phenotypically active [19] 1 | phenotypically active [20] 1

COc1cc2nc(N3CCCN(C)CC3)nc(NC3CCN(Cc4ccccc4)CC3)c2cc1OC
1 µM: lowest phenotypically active concentration [2] | lowest phenotypically active concentration [4]
active: phenotypically active [7] 1 | phenotypically active [8] 1 | phenotypically active [9] 1 | phenotypically active [10] 1 | phenotypically active [11] 1 | phenotypically active [12] 1 | phenotypically active [13] 1 | phenotypically active [14] 1 | phenotypically active [15] 1 | phenotypically active [16] 1 | phenotypically active [17] 1 | phenotypically active [18] 1 | phenotypically active [19] 1 | phenotypically active [20] 1
≤ 0.3 µM: lowest phenotypically active concentration [1] | lowest phenotypically active concentration [3] | lowest phenotypically active concentration [5] | lowest phenotypically active concentration [6]

O=C(OC12CC3CC(CC(C3)C1)C2)c1ccc(NCc2cc(O)ccc2O)cc1 [Adaphostin]
1 µM: lowest phenotypically active concentration [1]
3 µM: lowest phenotypically active concentration [5] | lowest phenotypically active concentration [6]
9 µM: lowest phenotypically active concentration [2] | lowest phenotypically active concentration [3] | lowest phenotypically active concentration [4]
active: phenotypically active [7] 1 | phenotypically active [8] 1 | phenotypically active [9] 1 | phenotypically active [10] 1 | phenotypically active [11] 1 | phenotypically active [12] 1 | phenotypically active [13] 1 | phenotypically active [14] 1 | phenotypically active [15] 1 | phenotypically active [16] 1 | phenotypically active [17] 1 | phenotypically active [18] 1 | phenotypically active [19] 1 | phenotypically active [20] 1

Fc1ccccc1CNCc1ccc(-c2ccnc3[nH]ccc23)cc1 [OXA 06 dihydrochloride]
1 µM: lowest phenotypically active concentration [2] | lowest phenotypically active concentration [4] | lowest phenotypically active concentration [5]
active: phenotypically active [7] 1 | phenotypically active [8] 1 | phenotypically active [9] 1 | phenotypically active [10] 1 | phenotypically active [11] 1 | phenotypically active [12] 1 | phenotypically active [13] 1 | phenotypically active [14] 1 | phenotypically active [15] 1 | phenotypically active [16] 1 | phenotypically active [17] 1 | phenotypically active [18] 1 | phenotypically active [19] 1 | phenotypically active [20] 1
≤ 0.3 µM: lowest phenotypically active concentration [1] | lowest phenotypically active concentration [6]
3 µM: lowest phenotypically active concentration [3]

COc1ccc(S(=O)(=O)Nc2cccnc2Nc2ccc(O)cc2)cc1
active: phenotypically active [7] 1 | phenotypically active [8] 1 | phenotypically active [9] 1 | phenotypically active [10] 1 | phenotypically active [11] 1 | phenotypically active [12] 1 | phenotypically active [13] 1 | phenotypically active [14] 1 | phenotypically active [15] 1 | phenotypically active [16] 1 | phenotypically active [17] 1 | phenotypically active [18] 1 | phenotypically active [19] 1 | phenotypically active [20] 1
1 µM: lowest phenotypically active concentration [1] | lowest phenotypically active concentration [2] | lowest phenotypically active concentration [3] | lowest phenotypically active concentration [4] | lowest phenotypically active concentration [6]
3 µM: lowest phenotypically active concentration [5]

COc1ccc2[nH]c(C(=O)c3ccccc3)cc2c1
≤ 0.3 µM: lowest phenotypically active concentration [1] | lowest phenotypically active concentration [2] | lowest phenotypically active concentration [3] | lowest phenotypically active concentration [4] | lowest phenotypically active concentration [5] | lowest phenotypically active concentration [6]
active: phenotypically active [7] 1 | phenotypically active [8] 1 | phenotypically active [9] 1 | phenotypically active [10] 1 | phenotypically active [11] 1 | phenotypically active [12] 1 | phenotypically active [13] 1 | phenotypically active [14] 1 | phenotypically active [15] 1 | phenotypically active [16] 1 | phenotypically active [17] 1 | phenotypically active [18] 1 | phenotypically active [19] 1 | phenotypically active [20] 1

O=C(O)c1ccc(Nc2ncc3c(n2)-c2ccc(Cl)cc2C(c2c(F)cccc2F)=NC3)cc1
active: phenotypically active [7] 1 | phenotypically active [8] 1 | phenotypically active [9] 1 | phenotypically active [10] 1 | phenotypically active [11] 1 | phenotypically active [12] 1 | phenotypically active [13] 1 | phenotypically active [14] 1 | phenotypically active [15] 1 | phenotypically active [16] 1 | phenotypically active [17] 1 | phenotypically active [18] 1 | phenotypically active [19] 1 | phenotypically active [20] 1
≤ 0.3 µM: lowest phenotypically active concentration [1] | lowest phenotypically active concentration [2] | lowest phenotypically active concentration [3] | lowest phenotypically active concentration [4] | lowest phenotypically active concentration [5] | lowest phenotypically active concentration [6]

O=C(Nc1ccc(-c2ccnc(Nc3ccc(N4CCOCC4)cc3)n2)cc1)[C@@H]1CCCN1
3 µM: lowest phenotypically active concentration [1] | lowest phenotypically active concentration [3] | lowest phenotypically active concentration [5] | lowest phenotypically active concentration [6]
9 µM: lowest phenotypically active concentration [2] | lowest phenotypically active concentration [4]
active: phenotypically active [7] 1 | phenotypically active [8] 1 | phenotypically active [9] 1 | phenotypically active [10] 1 | phenotypically active [11] 1 | phenotypically active [12] 1 | phenotypically active [13] 1 | phenotypically active [14] 1 | phenotypically active [15] 1 | phenotypically active [16] 1 | phenotypically active [17] 1 | phenotypically active [18] 1 | phenotypically active [19] 1 | phenotypically active [20] 1
